From PubChem BioAssay AID686964 (The Scripps Research Institute Molecular Screening Center, 2013)
“And” between values parts separate entries of the source, which are not always exact repeats. Identical values can stand only once. About 1,100 (0.3%) of roughly 370,000 compounds were called active. Many of the other results were omitted from the sample, so actives are more common in it than they were. A number with no mark means an inactive call. Rule as the data show it: active = inhibition above about 13%; inactive = the rest.

target: Methyl-CpG-binding domain protein 2 (Homo sapiens) (UniProt Q9UBB5); experiment: MBD2-DBD methyl-oligonucleotide interaction blockers – biochemical, TR-FRET, DNA-binding domain, human, primary screen (AID 686964); details: MBD2 binding to methylated oligonucleotide, at 4.4 µM, stronger effect = higher value
Sequence (Q9UBB5 whole entry, looked up, the tested form may be a part): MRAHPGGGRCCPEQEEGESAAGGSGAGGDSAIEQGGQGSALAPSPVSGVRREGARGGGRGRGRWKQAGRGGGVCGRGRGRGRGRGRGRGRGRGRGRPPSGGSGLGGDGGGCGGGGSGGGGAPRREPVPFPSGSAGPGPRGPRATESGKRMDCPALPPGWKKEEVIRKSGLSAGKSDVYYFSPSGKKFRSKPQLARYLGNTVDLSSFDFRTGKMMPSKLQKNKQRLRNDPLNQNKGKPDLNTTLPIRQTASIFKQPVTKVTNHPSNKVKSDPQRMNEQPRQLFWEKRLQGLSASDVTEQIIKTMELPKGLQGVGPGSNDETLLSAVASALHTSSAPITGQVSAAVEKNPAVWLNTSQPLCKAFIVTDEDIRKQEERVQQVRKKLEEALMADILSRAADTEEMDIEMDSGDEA

Structure (SMILES) | inhibition
CC(OC(=O)c1ccc(S(=O)(=O)N2CCOCC2)cc1)c1ccccc1 (stereo unspecified) | 5.42%
Cc1cc(C)c2nc3nc(C)cc(C)c3c(N)c2c1 | 19.4% (active)
COC(=O)CC1CCc2cc(C)cc(C(CC(C)C)NC(=O)[C@H](CC(C)C)NC(=O)OCc3ccccc3)c2O1 (stereo partly specified) | 4.23%
CC(C)(C)C1C/C(=C/c2ccco2)C(=O)/C(=C/c2ccco2)C1 (stereo unspecified) | 72% (active)
COc1ccc(C2NC(=O)N(C)C(C)=C2[N+](=O)[O-])cc1 (stereo unspecified) | 0.13%
Cc1cccc(CN2CCN(C3CN(Cc4cn(Cc5cc(C)cc(C)c5)nn4)S(=O)(=O)C3)CC2)c1 (stereo unspecified) | 17.4% (active)
Nc1ncnc2c1ncn2[C@@H]1O[C@H](C(=O)N[C@@H](CCc2ccccc2)C(=O)N2CCCN(Cc3cccs3)CC2)[C@@H](O)[C@H]1O | 1.63%
COC(=O)c1cccc(NC(=O)c2cccc(N3C(=O)CCC3=O)c2)c1 | 13.4% (active)
C[C@H](O)[C@@H]1C(=O)N2CCc3c([nH]c4c(-c5ccc6c(c5)OCO6)cccc34)[C@@H]2C[C@@H]1N(C)C(=O)c1ccco1 | -2.04%
COc1ccc(Cl)cc1NC(=O)CN(C)Cc1ccc(OC)c(OC)c1 | 0.39%
Cc1ccc(O)c(NC(=O)c2cc(-c3ccco3)on2)c1 | -2.88%
O=S1(=O)c2c(cccc2N2CCSCC2)Oc2ccccc2CN1Cc1cn(Cc2ccc(F)cc2)nn1 | -0.08%
CCC12CN3CC(CC)(CN(C1)C31C(=O)N(C)c3ccc(C)cc31)C2=O (stereo unspecified) | -7.87%
CC(C)c1nc(CNC(=O)CC2C(=O)NCCN2Cc2cccc(F)c2F)cs1 (stereo unspecified) | 24.3% (active)
CCOC(=O)C1CCCN(C(=O)c2ccc(C)c(F)c2)CC1 (stereo unspecified) | -3.99%
Cc1ccc(C(=O)Nc2ccc3c(c2)OCO3)cc1S(=O)(=O)N1CCCCC1 | 13.4% (active)
CC(C)CC(CC(C)C)=NNC(=O)c1ccc(CSc2nncn2C)cc1 | -5.89%
Cc1nn(-c2ncc(C(F)(F)F)cc2Cl)c(=O)n1-c1ccccc1 | 3.32%
C=C1c2c(Cl)ccc(O)c2C(O)=C2C(=O)[C@]3(O)C(O)=C(C(N)=O)C(=O)[C@@H](N(C)C)[C@@H]3[C@@H](O)C12 (stereo partly specified) | 27.8% (active)
O=C(CSc1nncn1-c1cccnc1)N1CCOCC1 | 2.16%
Cc1cc(OCc2cc(C(=O)NCc3cc(C(C)C)no3)no2)cc(C)c1Cl | 4.94%
O=C1C(=O)N(Cc2ccc(-c3ccsc3)cc2)c2ccc(OC(F)(F)F)cc21 | -3.46%

Structure (SMILES) | inhibition
CC(=O)N1CCc2cc(S(=O)(=O)NCCC(=O)N3CCCC3)ccc21 | 0.46%
Cc1cc(C(=O)OCC(=O)Nc2nccs2)c2ccccc2n1 | 8.33%
CCCc1nnc(SCC(=O)N2C(C)CCCC2C)n1CC (stereo unspecified) | 3.6%
c1nc(COc2nsnc2N2CCOCC2)cs1 | -0.47%
CC(C)CC(COCc1ccc(Cl)cc1)N1CCN(C(=O)c2ccc(C(F)(F)F)cc2)CCC1=O (stereo unspecified) | 4.33%
C=CCN1C(=O)[C@@H](CC(=O)N2CCN(C(=O)OCC)CC2)[C@]2(C(=O)OCC)CCCCC/C=C/12 | 4.9%
O=C(c1ccc(C(F)(F)F)cc1)N1CCC(=O)N([C@H](COCc2ccccc2)Cc2ccccc2)CC1 | 3%
CC(CCN1CCC(C(O)(c2ccccc2)c2ccccc2)CC1)Oc1ccc([N+](=O)[O-])cc1Cl (stereo unspecified) | 1.05%
CCn1c(SCC(=O)Nc2ccc(Br)cc2)nc2sc3c(c2c1=O)CCN(C)C3 | 0.05%
Cc1ccc(S(=O)(=O)N(CCc2ccccc2)c2ccc3c(c2)C2CC3CCN2C(=O)OCc2ccccc2)cc1 (stereo unspecified) | -6.75%
CSc1nnc(-c2ccc(C(F)(F)F)cn2)o1 | 2.79%
CCC(NC(=O)C1C2C=CC3(CN(Cc4ccccc4)C(=O)C13)O2)c1ccccc1 (stereo unspecified) | 0.25%
COC(=O)C[C@@H]1CC[C@@H]2[C@@H](COc3ccc(NC(=O)Nc4ccc(F)c(F)c4)cc3C(=O)N2C)O1 | -6.09%
CCn1c(=O)n2n(c1=O)[C@@]1(C=C3CCCC[C@H]32)N=C(NC(=O)c2ccccc2)N(Cc2ccccc2)[C@H]1Cc1ccccc1 | -2.62%
Cc1cc(C)c(S(=O)(=O)Nc2c(C)n(C)n(-c3ccccc3)c2=O)cc1[N+](=O)[O-] | -5.79%
CCN(C(=O)[C@@H](C1CC1)[C@@H](O)c1ccc2ccccc2c1)c1ccccc1 | 3.52%
COCCn1c(CN2CCC(Cc3ccccc3)CC2)nc2c1c(=O)n(C)c(=O)n2C | 4.97%
COc1ccc(-n2c(C)cc(C(=O)CSc3nnc(-c4cccs4)o3)c2C)cc1 | 15.1% (active)
CCOc1ccc(S(=O)(=O)N2CCC(c3ccccc3)CC2)cc1C(=O)O | 22.6% (active)
CCN1CCN(C(=O)N(Cc2ccc(Cl)cc2)S(=O)(=O)c2ccc(C)cc2)CC1 | 2.19%
COC(=O)[C@]12C[C@H](CC(=O)NCCC(C)C)C(=O)N(CCc3ccc(OC)c(OC)c3)C1=C[C@H](C(C)(C)C)O[C@@H]2C | 19.2% (active)
CC1CCCCC1NC(=O)c1cn(C)c2ccc(S(=O)(=O)N3CCOCC3)cc2c1=O (stereo unspecified) | 0.43%

Structure (SMILES) | inhibition
COc1ccc2[nH]c3c(C)c4cc[n+](C)cc4c(C)c3c2c1 | 109% (active)
COc1ccc(CNC(=O)C2CCC(CNc3c(N4CCOCC4)c(=O)c3=O)CC2)cc1 (stereo unspecified) | -0.13% and -5.05%
Cc1ccc(S(=O)(=O)NCCSC(C)(C)C)cc1 | 0.35%
COc1ccc(-c2cc(=O)oc3cc(OCC(=O)N(C)C4CCS(=O)(=O)C4)ccc23)cc1 (stereo unspecified) | 2.11%
CC(C)Oc1ccc(C2NC(=O)NC2=O)cc1 (stereo unspecified) | 15.2% (active)
O=S(=O)(c1ccc(Br)cc1)n1ccc2ccccc21 | -0.04%
CCOC(=O)c1c(C)[nH]c(C(=O)NCCN2CCOCC2)c1C | 4.74%
O=C1/C(=C\c2ccc([N+](=O)[O-])cc2)CS(=O)(=O)C/C1=C/c1ccc([N+](=O)[O-])cc1 | -5.61%
Cc1ccc(NC(=O)Cc2cccc(F)c2)c(S(=O)(=O)N2CCOCC2)c1 | -5.33%
COc1ccc(CNC(=O)c2c[nH]c3c(OC)cc(OC)cc3c2=O)cc1 | 23.4% (active)
CCOC(=O)C1C(c2ccc(O)cc2)NC(=O)NC1(O)C(F)(F)F (stereo unspecified) | -5.62%
CCc1ccccc1NC(=O)CSc1nnc(-c2cccs2)o1 | 2.5%
COc1ccc(NS(=O)(=O)c2cc3c(cc2C)N(C(C)=O)CCO3)cc1 | -5.65%
COC(=O)c1ccc2nc(-c3ccc(Cl)cc3)c(Cc3cccc(F)c3)n2c1 | 2.68%
CCOC(=O)c1c(NC(=O)CCCN2CCOCC2)sc2c1CC(C)(C)OC2 | 0.1%
COc1ccc(CNC(=O)c2cc(C(=O)C3CC3)c[nH]2)cc1 | 1.85%
CCOc1ccc(NC(=O)c2cc(C)nc3ccccc23)cc1 | 16.2% (active)
CCOc1nc(OCC)nc(-n2cc(-c3ccccc3)nn2)n1 | -0.3%
O=C(CNC(=O)c1ccccc1)OC(C(=O)Nc1cc([N+](=O)[O-])ccc1F)c1ccccc1 (stereo unspecified) | 0.02%
CNC(=O)Nc1cc(C(C)(C)C)no1 | 3.32%
O=S1(=O)c2ccc(Br)cc2OC[C@H](Cc2ccccc2)N1Cc1cn(Cc2ccccc2)nn1 | 9.67%
O=C(OC12CCCN(C1)/C(=C/c1cccnc1)C2)C1CCCC1 (stereo unspecified) | -0.45%

Structure (SMILES) | inhibition
CCOC(=O)c1sc(NC(=O)CCN2CCOCC2)c(C(=O)OCC)c1C | 28.4% (active)
COc1ccc(-c2nnc(SCC(=O)c3ccc4c(c3)OCCO4)o2)cc1 | -3.62%
COc1ccc(OCc2cc(C(=O)NCC3(C)COC3)no2)c(Cl)c1 | 17.4% (active)
CN1C(=O)CN2CCc3ccccc3C2c2cc(Cl)ccc21 (stereo unspecified) | -5.25%
O=C(Nc1cc(Cl)cc(Cl)c1)OCCN1CCCC12CCC(c1ccccc1)CC2 (stereo unspecified) | -4.82%
COC(=O)c1ccc2nc(-c3ccc(C)cc3)c(Cc3ccc(OC)cc3C)n2c1 | 7.16%
C=CCn1c(=S)[nH]c2scc(-c3ccco3)c2c1=O | 21.2% (active)
O=C(CCCCCN1C(=O)C2C3C=CC(C3)C2C1=O)Nc1ccccn1 (stereo unspecified) | -4.13%
CC(=O)N1C[C@@H](CO)[C@@H](N(C)C(=O)C(C)(C)C)C[C@H]1c1ccccc1Br | 2.89%
COc1ccc(-n2cc(-c3ccccc3)c3c(=S)nc[nH]c32)cc1 | 14% (active)
CC(OC(=O)CCC(=O)c1ccccc1)C(=O)Nc1ccc(F)cc1 (stereo unspecified) | -0.7%
CCC(C)n1[nH]c(=O)c2c(C)cc(C)nc21 (stereo unspecified) | -4.79%
COC(CNC(=O)[C@H](Cc1ccccc1)NC1(C(=O)NC2CCCCC2)CCCCC1)OC | 6.86%
C=CCN(Cc1ccc2c(c1)OCO2)C(C#CC1CC1)C(C)(C)C (stereo unspecified) | 3.04%
CC(C)CCN1CCC(C)(NC(=O)c2ccccc2)C1=O (stereo unspecified) | 0.15%
COc1ccc(C2Nc3ccccc3C(=O)N2Cc2cccs2)cc1COc1c(C)cccc1C (stereo unspecified) | -1.94%
CC1CCCN(CCOCCOc2ccccc2-c2ccccc2)C1 (stereo unspecified) | -4.99%
CCCCCCCCN1C(=O)[C@@H](CC(=O)N2CCN(C(=O)OCC)CC2)C[C@@]2(C(=O)OC)C1=C[C@H](C1CCCC1)O[C@@H]2C | -0.47%
COC(=O)c1ccc(SCc2ccccc2)nc1 | -4.53%
CCOC(=O)CNC(=O)/C=C/c1c(Cl)cccc1Cl | -5.98%
